According to PubChem BioAssay (Tox21):
Records with an inconclusive call do not appear. Where a call stands in place of a potency, no number is given. Active and inactive are the calls of the source. Calls follow the shape of the full dose curve.

Assay: qHTS assay for small molecules that induce genotoxicity in human embryonic kidney cells expressing luciferase-tagged ATAD5 - cell viability (AID 651634); also: nearly all actives have a fitted effect of over 25% in size
Details: HEK293T ATAD5-luc cells viability, CellTiter-Fluor, 15.5 h; series mostly up to 83.3 µM
Method in brief: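 After 15.5 hr incubation with compound at 37C, 5% CO2, HEK293T ATAD5-luciferase cells received CellTiter-Fluor reagent; fluorescence intensity was quantified following 30 min at 37C.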
With CC(O)COC(C)(C)C (centres undefined) the Potency was “inactive”.
For C[C@]12CCC(=O)C=C1CC[C@H]1[C@@H]3CC[C@](O)(C(=O)CO)[C@@]3(C)C[C@H](O)[C@@]12F, the Potency was “inactive”.
For CCCCC1CCC(O)CC1 (centres undefined), the Potency was “inactive”.
For CC(=O)O[C@H]1C[C@@H]2CC[C@@]1(C)C2(C)C, the Potency was “inactive”.
With CCCCCCCCCCOC(C)=O the Potency was “inactive”.
In the case of C=C(C)[C@@H]1CC=C(C)CC1, the Potency is reported as “inactive”.
For C#CCN[C@@H]1CCc2ccccc21, the Potency was “inactive”.
With Cc1c(N)cccc1Cl the Potency was “inactive”.
For c1ccc(B(c2ccccc2)c2ccccc2)cc1, the Potency was “inactive”.
For O=C1CCCCO1, the Potency was “inactive”.
With OCC1CCC(CO)CC1 (centres undefined) the Potency was “inactive”.
With CC1(C)O[C@H]2CC(=O)OC[C@]23[C@H]2CC[C@@]4(C)[C@H](c5ccoc5)OC(=O)[C@H]5O[C@]54[C@]2(C)C(=O)C[C@@H]13 the Potency was “inactive”.
In the case of c1ccc2cnccc2c1, the Potency is reported as “inactive”.
In the case of CC1=NN(c2ccc(S(=O)(=O)O)cc2)C(=O)C1, the Potency is reported as “inactive”.
For CCCCOCC(C)O (centres undefined), the Potency was “inactive”.
For C=CCCCC, the Potency was “inactive”.
In the case of O=C(NCN1CCOCC1)c1cnccn1, the Potency is reported as “inactive”.
In the case of N#Cc1cscn1, the Potency is reported as “inactive”.
For COC(=O)c1cccc(Cl)c1, the Potency was “inactive”.
With CN1CCOC(c2ccccc2)c2ccccc2C1 (centres undefined) the Potency was “inactive”.
With c1ccc2c(CC3=NCCN3)cccc2c1 the Potency was “inactive”.
For CC12CCC(C1)C(C)(C)C2O (centres undefined), the Potency was “inactive”.
With CC/C(C)=N\O[Si](C)(O/N=C(\C)CC)O/N=C(\C)CC the Potency was “inactive”.
In the case of O=[N+]([O-])c1c(Cl)cc(Cl)cc1Cl, the Potency is reported as “inactive”.
For CC(C)CO, the Potency was “inactive”.
For [O]=[Mo](=[O])=[O], the Potency was “inactive”.
In the case of CC1=C(C(=O)O)N2C(=O)[C@@H](NC(=O)[C@H](N)C3=CCC=CC3)[C@H]2SC1, the Potency is reported as “inactive”.
In the case of CO/N=C(/C(=O)N[C@@H]1C(=O)N2C(C(=O)[O-])=C(C[n+]3ccn4ncccc43)CS[C@H]12)c1nsc(N)n1, the Potency is reported as “inactive”.
With C=CC/C=C/C the Potency was “inactive”.
For CC(C)CCOC(=O)c1ccccc1, the Potency was “inactive”.
For CCO, the Potency was “inactive”.
For O=Cc1ccccc1Cl, the Potency was “inactive”.

Assay: qHTS assay for small molecule disruptors of the mitochondrial membrane potential - cell viability (AID 720634);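 also: human HepG2 liver cancer cells; nearly all actives have a fitted effect of over 20% in size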
Details: HepG2 viability, ATP luminescence (CellTiter-Glo), 1 h; series mostly up to 83.2 µM
Method in brief: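 ATP-based luminescent viability readout (CellTiter-Glo, 30 min, room temperature) in HepG2 cells multiplexed with the m-MPI membrane potential dye; compound exposure lasted 1 hr at 37 C.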
In the case of CC(O)COC(C)(C)C (centres undefined), the outcome is reported as “inactive”.
With C[C@]12CCC(=O)C=C1CC[C@H]1[C@@H]3CC[C@](O)(C(=O)CO)[C@@]3(C)C[C@H](O)[C@@]12F the outcome was “inactive”.
In the case of CCCCC1CCC(O)CC1 (centres undefined), the outcome is reported as “inactive”.
With CC(=O)O[C@H]1C[C@@H]2CC[C@@]1(C)C2(C)C the outcome was “inactive”.
With CCCCCCCCCCOC(C)=O the outcome was “inactive”.
In the case of O=C[O][Al]([O]C=O)[O]C=O, the outcome is reported as “inactive”.
For C#CCN[C@@H]1CCc2ccccc21, the outcome was “inactive”.
In the case of OCC1CCC(CO)CC1 (centres undefined), the outcome is reported as “inactive”.
In the case of CC1(C)O[C@H]2CC(=O)OC[C@]23[C@H]2CC[C@@]4(C)[C@H](c5ccoc5)OC(=O)[C@H]5O[C@]54[C@]2(C)C(=O)C[C@@H]13, the outcome is reported as “inactive”.
For Cn1c(=O)c2[nH]c(Br)nc2n(C)c1=O, the outcome was “inactive”.
For c1ccc2cnccc2c1, the outcome was “inactive”.
In the case of CC1=NN(c2ccc(S(=O)(=O)O)cc2)C(=O)C1, the outcome is reported as “inactive”.
In the case of CCCCOCC(C)O (centres undefined), the outcome is reported as “inactive”.
With O=C(NCN1CCOCC1)c1cnccn1 the outcome was “inactive”.
With N#Cc1cscn1 the outcome was “inactive”.
With COC(=O)c1cccc(Cl)c1 the outcome was “inactive”.
With CN1CCOC(c2ccccc2)c2ccccc2C1 (centres undefined) the outcome was “inactive”.
With c1ccc2c(CC3=NCCN3)cccc2c1 the outcome was “inactive”.
For CC12CCC(C1)C(C)(C)C2O (centres undefined), the outcome was “inactive”.
For CC/C(C)=N\O[Si](C)(O/N=C(\C)CC)O/N=C(\C)CC, the outcome was “inactive”.
In the case of O=[N+]([O-])c1c(Cl)cc(Cl)cc1Cl, the outcome is reported as “inactive”.
For CC(C)CO, the outcome was “inactive”.
For CC1=C(C(=O)O)N2C(=O)[C@@H](NC(=O)[C@H](N)C3=CCC=CC3)[C@H]2SC1, the outcome was “inactive”.
With CO/N=C(/C(=O)N[C@@H]1C(=O)N2C(C(=O)[O-])=C(C[n+]3ccn4ncccc43)CS[C@H]12)c1nsc(N)n1 the outcome was “inactive”.
For C=CC/C=C/C, the outcome was “inactive”.
With CCO the outcome was “inactive”.
With O=Cc1ccccc1Cl the outcome was “inactive”.
